This is part of a sample that, as a whole, favours compounds with a hit. Of some 83,000 tested, about 20% had one in any assay.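 Step 1: grow cells in 96-well plates. Step 2: add test compound at a single concentration. Step 3: incubate 48 h. Step 4: record percent growth.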 Activity calls are given as the source filed them. How the source made its calls: active means growth percent below 10; inactive means the rest.
Tests used:
Assay in all cases: NCI-60 one-dose screen, 48 h (100 = growth as untreated, 0 = no growth, -100 = all killed)
NCI-H23 lung = settings: 10 µM unless noted
NCI-H226 lung = settings: 10 µM unless noted
NCI-H322M lung = settings: 10 µM unless noted
HOP-62 NSCLC = settings: 10 µM unless noted
NCI-H460 lung = settings: 10 µM unless noted
HOP-92 NSCLC = settings: 10 µM unless noted
NCI-H522 lung = settings: 10 µM unless noted
A549/ATCC NSCLC = settings: 10 µM unless noted
786-0 renal = settings: 10 µM unless noted
COLO 205 colon = settings: 10 µM unless noted
DU-145 prostate = settings: 10 µM unless noted
MALME-3M melanoma = settings: 10 µM unless noted
MDA-MB-231 breast = settings: 10 µM unless noted
RXF 393 renal = settings: 10 µM unless noted
SF-268 CNS = settings: 10 µM unless noted
SF-295 CNS = settings: 10 µM unless noted
SF-539 CNS = settings: 10 µM unless noted
M14 melanoma = settings: 10 µM unless noted
UACC-257 melanoma = settings: 10 µM

Measured: growth

COc1ccc2c(c1)c(-c1nn3c(=O)cc(-c4ccccc4)nc3s1)cn2C
inactive: NCI-H23 lung 63% | NCI-H226 lung 21.1% | NCI-H322M lung 65.2% | HOP-62 NSCLC 43.2% | NCI-H460 lung 21.7% | HOP-92 NSCLC 18.7% | A549/ATCC NSCLC 56.7% | 786-0 renal 37.8% | COLO 205 colon 27.2% | DU-145 prostate 63.8% | MALME-3M melanoma 35.5% | MDA-MB-231 breast 55.3% | RXF 393 renal 35.4% | SF-268 CNS 64.9% | SF-295 CNS 28.8% | SF-539 CNS 16% | M14 melanoma 35.4%
active: NCI-H522 lung -34%

COc1ccc([C@@H]2[C@@H](O)C(=O)N2c2cc(OC)c(OC)c(OC)c2)cc1Cl
inactive: NCI-H23 lung 28% | NCI-H226 lung 33.3% | NCI-H322M lung 44.8% | HOP-62 NSCLC 24.5% | A549/ATCC NSCLC 22.2% | 786-0 renal 18.9% | DU-145 prostate 15.2% | MALME-3M melanoma 64.3% | MDA-MB-231 breast 26% | RXF 393 renal 26% | SF-268 CNS 44% | M14 melanoma 13.4%
active: NCI-H460 lung 2.22% | HOP-92 NSCLC -2.92% | NCI-H522 lung -8.73% | COLO 205 colon -81.1% | SF-295 CNS 9.68% | SF-539 CNS -12.4%

C=CCn1c(SCC(=O)Nc2cccc(C(=O)/C=C/c3ccc(Cl)cc3)c2)nc2ccccc2c1=O
inactive: NCI-H23 lung 92.3% | NCI-H226 lung 102% | NCI-H322M lung 95.6% | HOP-62 NSCLC 113% | NCI-H460 lung 95.4% | HOP-92 NSCLC 88.7% | NCI-H522 lung 81.8% | A549/ATCC NSCLC 85.7% | 786-0 renal 98.2% | COLO 205 colon 112% | DU-145 prostate 95.1% | MALME-3M melanoma 95.6% | MDA-MB-231 breast 81.3% | RXF 393 renal 87% | SF-268 CNS 87.3% | SF-295 CNS 94.7% | SF-539 CNS 85.9% | UACC-257 melanoma 102% | M14 melanoma 87.8%

CCN1CCN(Cc2ccc(C(=O)Nc3nc4ccc(Oc5ccnc(C(=O)NC)c5)cc4s3)cc2C(F)(F)F)CC1
inactive: NCI-H23 lung 42% | NCI-H226 lung 76.3% | NCI-H322M lung 66.1% | HOP-62 NSCLC 63.9% | NCI-H460 lung 26.2% | HOP-92 NSCLC 37.4% | NCI-H522 lung 58.9% | A549/ATCC NSCLC 60.1% | 786-0 renal 39.5% | DU-145 prostate 79.3% | MDA-MB-231 breast 52% | RXF 393 renal 25% | SF-268 CNS 78.1% | SF-295 CNS 35.1%
active: COLO 205 colon -43% | MALME-3M melanoma -5.31% | SF-539 CNS -42.2% | UACC-257 melanoma -2.29% | M14 melanoma -4.9%

COc1cc2c3c(n(CCCN4CCCC4)c(=O)c2cc1OC)-c1cc2c(cc1C3=O)OCO2
inactive: NCI-H226 lung 80.1% | HOP-92 NSCLC 119% | SF-295 CNS 35.1%
active: NCI-H23 lung -73.2% | NCI-H322M lung -40.2% | HOP-62 NSCLC -72.6% | NCI-H460 lung -78.6% | NCI-H522 lung -59.7% | A549/ATCC NSCLC -77.1% | 786-0 renal -90.9% | COLO 205 colon -77.3% | DU-145 prostate -71.1% | MALME-3M melanoma -76.5% | MDA-MB-231 breast -76.1% | RXF 393 renal -75.9% | SF-268 CNS -49.1% | SF-539 CNS -83.2% | M14 melanoma -86.3%

COc1cc2c3c(n(CCCNC4CCC4)c(=O)c2cc1OC)-c1cc2c(cc1C3=O)OCO2
inactive: NCI-H226 lung 70.6% | HOP-92 NSCLC 87.9% | SF-268 CNS 45.6% | SF-295 CNS 20.4%
active: NCI-H23 lung -68% | NCI-H322M lung -37.7% | HOP-62 NSCLC -72.2% | NCI-H460 lung -50.4% | NCI-H522 lung -44.9% | A549/ATCC NSCLC -50.6% | 786-0 renal -85.2% | COLO 205 colon -79.9% | DU-145 prostate -73.5% | MALME-3M melanoma -46.2% | MDA-MB-231 breast -65.1% | RXF 393 renal -74% | SF-539 CNS -83.5% | M14 melanoma -78%

Cn1cc(-c2nn3c(=O)cc(-c4ccccc4)nc3s2)c2cc(F)ccc21
inactive: NCI-H23 lung 59.7% | NCI-H226 lung 46.4% | NCI-H322M lung 65.6% | HOP-62 NSCLC 45% | NCI-H460 lung 15.5% | A549/ATCC NSCLC 36.7% | 786-0 renal 82.5% | COLO 205 colon 44.8% | DU-145 prostate 66.6% | MALME-3M melanoma 22.7% | MDA-MB-231 breast 58.3% | RXF 393 renal 45.9% | SF-268 CNS 78.4% | SF-295 CNS 34.7% | SF-539 CNS 49.9% | M14 melanoma 46.6%
active: HOP-92 NSCLC -3.43% | NCI-H522 lung -37.4%

CS(=O)(=O)c1ccc2c(c1)c1c(n2C(=O)c2ccc(Cl)cc2)CCCC1
active: NCI-H522 lung -44.2% | COLO 205 colon -1.12% | RXF 393 renal -12.1% | SF-539 CNS 1.96%
inactive: NCI-H23 lung 45% | NCI-H226 lung 60.9% | NCI-H322M lung 43.8% | HOP-62 NSCLC 43.1% | NCI-H460 lung 12.3% | HOP-92 NSCLC 35% | A549/ATCC NSCLC 50.6% | 786-0 renal 43.6% | DU-145 prostate 36% | MALME-3M melanoma 43.7% | MDA-MB-231 breast 39.9% | SF-268 CNS 62.1% | SF-295 CNS 22.5% | UACC-257 melanoma 56.8% | M14 melanoma 28.8%

COc1ccc([C@H]2[C@H](O)C(=O)N2c2cc(OC)c(OC)c(OC)c2)cc1
inactive: NCI-H23 lung 12.6% | NCI-H226 lung 19.5% | NCI-H322M lung 47.9% | HOP-62 NSCLC 26.2% | A549/ATCC NSCLC 21.6% | 786-0 renal 19.5% | DU-145 prostate 17.8% | MALME-3M melanoma 59.9% | MDA-MB-231 breast 25% | RXF 393 renal 21.8% | SF-268 CNS 47.5% | SF-295 CNS 14.1% | M14 melanoma 10.3%
active: NCI-H460 lung 3.39% | HOP-92 NSCLC -4.93% | NCI-H522 lung -20.8% | COLO 205 colon -74.6% | SF-539 CNS -20.3%

c1cncc(-c2cn3nc(-c4c[nH]c5ccccc45)sc3n2)c1
inactive: NCI-H23 lung 49.9% | NCI-H322M lung 72.2% | HOP-62 NSCLC 66% | NCI-H460 lung 25.4% | HOP-92 NSCLC 33.8% | A549/ATCC NSCLC 57.8% | 786-0 renal 22.5% | COLO 205 colon 44.4% | DU-145 prostate 73% | MALME-3M melanoma 38.3% | MDA-MB-231 breast 52.5% | RXF 393 renal 52.1% | SF-268 CNS 83.4% | SF-295 CNS 74.7% | SF-539 CNS 42.2% | M14 melanoma 37%
active: NCI-H226 lung -48.5% | NCI-H522 lung 2.85%

COc1cc2c3c(n(CCCNC4CCCCC4)c(=O)c2cc1OC)-c1cc2c(cc1C3=O)OCO2
inactive: NCI-H226 lung 82.5% | HOP-92 NSCLC 91.5% | RXF 393 renal 76.6% | SF-268 CNS 70.1% | SF-295 CNS 66.1% | UACC-257 melanoma 96.9% | M14 melanoma 33%
active: NCI-H23 lung -51.7% | NCI-H322M lung -80.3% | HOP-62 NSCLC -78.9% | NCI-H460 lung -80.1% | NCI-H522 lung -60.5% | A549/ATCC NSCLC -87.5% | 786-0 renal -82.8% | COLO 205 colon -79.2% | DU-145 prostate -68.4% | MALME-3M melanoma -46.9% | MDA-MB-231 breast -78.1% | SF-539 CNS -85.5%

C=C1C(=O)O[C@@H]2C[C@@H](C)[C@H](OC)CC(=O)[C@](C)(OC(C)=O)C[C@H](OC(=O)/C(C)=C\C)[C@@H]12
active: NCI-H522 lung -67.8% | COLO 205 colon -7.69%
inactive: NCI-H23 lung 70% | NCI-H226 lung 96.4% | NCI-H322M lung 95.1% | HOP-62 NSCLC 89.5% | NCI-H460 lung 101% | HOP-92 NSCLC 85.1% | A549/ATCC NSCLC 100% | 786-0 renal 93% | DU-145 prostate 78.3% | MALME-3M melanoma 40.2% | MDA-MB-231 breast 36.7% | RXF 393 renal 58.7% | SF-268 CNS 93.1% | SF-295 CNS 91.6% | SF-539 CNS 71.4% | UACC-257 melanoma 77.1% | M14 melanoma 88.8%

C=C1C(=O)O[C@@H]2C[C@@H](C)/C=C\C(=O)[C@](C)(OC(C)=O)C[C@H](OC(=O)/C(C)=C\C)[C@@H]12
inactive: NCI-H322M lung 88% | HOP-62 NSCLC 74.6% | NCI-H460 lung 20% | A549/ATCC NSCLC 72.9% | SF-295 CNS 70.6%
active: NCI-H23 lung -13.9% | NCI-H226 lung -43.4% | HOP-92 NSCLC -35.6% | NCI-H522 lung -82.4% | 786-0 renal -62.8% | COLO 205 colon -78.3% | DU-145 prostate 3.77% | MALME-3M melanoma -36.4% | MDA-MB-231 breast -71.8% | RXF 393 renal -88.1% | SF-268 CNS -1.46% | SF-539 CNS -57.5% | UACC-257 melanoma -76.1% | M14 melanoma -37.1%

COc1ccc(-c2oc3cc(O)cc(O)c3c(=O)c2OC)cc1O
active: NCI-H460 lung 8.84% | NCI-H522 lung -21% | RXF 393 renal -29.9% | SF-295 CNS -24.1% | SF-539 CNS -34.6%
inactive: NCI-H23 lung 25.7% | NCI-H226 lung 73.6% | NCI-H322M lung 41.2% | HOP-62 NSCLC 29.1% | HOP-92 NSCLC 41.2% | A549/ATCC NSCLC 38% | 786-0 renal 38.8% | COLO 205 colon 91.4% | DU-145 prostate 15.7% | MALME-3M melanoma 68.8% | MDA-MB-231 breast 32.7% | SF-268 CNS 45.2% | UACC-257 melanoma 78.8% | M14 melanoma 28.3%

COc1cc2c3c(n(CCCN4CCCCC4)c(=O)c2cc1OC)-c1cc2c(cc1C3=O)OCO2
active: NCI-H23 lung -91.9% | NCI-H226 lung -61.6% | NCI-H322M lung -96.4% | HOP-62 NSCLC -71.4% | NCI-H460 lung -84.7% | HOP-92 NSCLC -77.4% | NCI-H522 lung -80.2% | A549/ATCC NSCLC -58.4% | 786-0 renal -55.9% | COLO 205 colon -88.8% | DU-145 prostate -92.2% | MALME-3M melanoma -78.5% | MDA-MB-231 breast -77.1% | RXF 393 renal -73.9% | SF-268 CNS -55.5% | SF-295 CNS -75.6% | SF-539 CNS -89.3% | M14 melanoma -89.5%

— PubChem BioAssay (NCI)
